Calls of active or inactive are those of the source. Unless noted, the rule behind the calls is not given here.

Among the data in PubChem BioAssay are z-score and composite z-score values, retold here.

A short description of test [1]: compound effects on lung adenocarcinoma cell viability – A549, calcein-AM fluorescence, 48 h, basal, profiling panel (AID 1162). Note: test concentration not given here. The settings on record: higher = more signal.
A short description of test [2]: compound effects on differentiated 3T3-L1 adipocyte viability – cell-based, 3T3-L1 adipocytes, calcein-AM fluorescence, 48 h, basal, profiling panel (AID 1163). Note: test concentration not given here. The settings on record: 3T3-L1 adipocytes viability, higher = more signal.
Test [3] can be described thus: compound effects on hepatocellular carcinoma cell viability – HepG2, calcein-AM fluorescence, 48 h, basal, profiling panel (AID 1164). Note: test concentration not given here. The settings on record: higher = more signal.
A short description of test [4]: compound effects on multiple myeloma cell viability – MM1S, calcein-AM fluorescence, 48 h, basal, profiling panel (AID 1165).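 Note: viability of MM1S multiple myeloma cells under basal unstimulated conditions; test concentration not given here.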 The settings on record: higher = more signal.
Test [5] can be described thus: calcein-AM signal in unstimulated myeloma cells – cell-based, calcein-AM fluorescence, 48 h, PK04 Diversity Set, profiling panel (AID 1166).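 Note: cells grown under basal conditions without added stimulus; test concentration not given here.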 The settings on record: RPMI8226 myeloma viability, higher = more signal.
The nature of test [6]: JC-1 mitochondrial signal, unstimulated HepG2 cells – cell-based, JC-1 fluorescence, 24 h, 100 nL compound, profiling panel (AID 1167). Note: test concentration not given here. The settings on record: HepG2 mitochondrial potential, higher = more signal.
The nature of test [7]: JC-1 mitochondrial signal, unstimulated adipocytes – cell-based, JC-1 fluorescence, 3T3-L1 adipocytes, 24 h, 100 nL compound, profiling panel (AID 1168). Note: test concentration not given here. The settings on record: JC-1 mitochondrial fluorescence, higher = more signal, called active from +8 up or from −8 down.
Test [8] is described as follows: JC-1 mitochondrial signal, unstimulated myeloma cells – cell-based, JC-1 fluorescence, RPMI8226, 24 h, 100 nL compound, profiling panel (AID 1169). Note: test concentration not given here. The settings on record: JC-1 mitochondrial potential fluorescence, higher = more signal.
Test [9] in a line: JC-1 mitochondrial signal, unstimulated MM1S myeloma – cell-based, JC-1 fluorescence, 24 h, 100 nL compound, profiling panel (AID 1170). Note: test concentration not given here. The settings on record: MM1S mitochondrial potential, higher = more signal.
The nature of test [10]: resazurin metabolic signal in A549 cells – cell-based, resazurin fluorescence, 24 h, PK04 Diversity Set, profiling panel (AID 1171). Note: test concentration not given here. To be noted: A549 viability, higher = more signal, called active from +8 up or from −8 down. A general note: Resazurin is reduced to fluorescent resorufin, in cell work by metabolically active cells.
Test [11] in a line: resazurin metabolic signal in HepG2 cells – cell-based, resazurin fluorescence, 24 h, PK04 Diversity Set, profiling panel (AID 1172). Note: test concentration not given here. The settings on record: HepG2 viability, higher = more signal.
Test [12] is described as follows: budding yeast growth changes without added modifier – OD600, strain BY4716, 24 h, basal condition, primary screen (AID 1173). The settings on record: S. cerevisiae BY4716 growth, OD600, 24 h; higher = more signal, called active from +8 up or from −8 down.
The nature of test [13]: viability profiling in MM1S myeloma cells – cell-based, resazurin fluorescence, basal, 24 h, PK04 Diversity Set, profiling panel (AID 1174). Note: test concentration not given here. To be noted: higher = more signal, called active from +8 up or from −8 down.
For test [14], the target named is Dihydroorotate dehydrogenase (quinone), mitochondrial (Plasmodium falciparum (isolate 3D7)) (UniProt Q08210). Kind of test: inhibition of P. falciparum DHODH – biochemical, C-terminal His tag, absorbance 600 nm, primary screen (AID 1175).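 Note: recombinant parasite enzyme with a five histidine tag at its C terminus; test concentration not given here.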 The settings on record: PfDHODH enzyme, DCIP absorbance 600 nm; higher = more signal, called active from +8 up or from −8 down.
Sequence of Dihydroorotate dehydrogenase (quinone), mitochondrial (Plasmodium falciparum (isolate 3D7)) (Q08210 whole entry, looked up): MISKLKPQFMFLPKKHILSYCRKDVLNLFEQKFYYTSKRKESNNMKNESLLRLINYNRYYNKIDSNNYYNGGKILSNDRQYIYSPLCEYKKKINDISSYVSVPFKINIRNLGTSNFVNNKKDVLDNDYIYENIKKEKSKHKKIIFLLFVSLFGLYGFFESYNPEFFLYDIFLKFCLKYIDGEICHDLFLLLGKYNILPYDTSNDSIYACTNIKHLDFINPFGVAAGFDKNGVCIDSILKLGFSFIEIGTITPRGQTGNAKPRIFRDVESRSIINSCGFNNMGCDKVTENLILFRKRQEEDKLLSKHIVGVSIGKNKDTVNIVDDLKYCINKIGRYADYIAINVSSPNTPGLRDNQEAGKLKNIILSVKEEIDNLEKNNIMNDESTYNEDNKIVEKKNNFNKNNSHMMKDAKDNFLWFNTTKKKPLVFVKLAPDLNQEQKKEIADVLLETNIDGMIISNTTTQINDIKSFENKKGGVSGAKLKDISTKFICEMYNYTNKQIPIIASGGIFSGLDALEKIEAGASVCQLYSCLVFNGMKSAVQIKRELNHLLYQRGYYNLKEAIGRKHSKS

Test [15] can be described thus: inhibition of PAO1 biofilm formation – strain PAO1, LB-PBS medium, absorbance 600 nm, primary screen (AID 1176). Note: test concentration not given here. To be noted: P. aeruginosa PAO1 growth/biofilm, A600, 12 h; higher = more signal.
Test [16] in a line: growth modulation of vineyard yeast isolate – strain RM11-1a, OD600, basal, 24 h, primary screen (AID 1177).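 Note: cultures grown under basal conditions with no added stressor; test concentration not given here.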 To be noted: S. cerevisiae RM11-1a growth, OD600, 24 h; higher = more signal, called active from +8 up or from −8 down.
Test [17] can be described thus: growth of efflux-deficient E. coli DRC39 – strain DRC39, OD650, 24 h, E. coli filamentation inducers, primary screen (AID 1178).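 Note: growth measured as culture turbidity by optical density at 650 nm; test concentration not given here.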 To be noted: E. coli DRC39 acrAB, higher = more signal, called active from +8 up or from −8 down.
Test [18] is described as follows: growth of efflux-deficient E. coli DRC39 – strain DRC39, OD650, 48 h, E. coli filamentation inducers, primary screen (AID 1179).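 Note: screen aims at cell division blockers that make cells filament.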 To be noted: E. coli DRC39 delta-acrAB growth, higher = more signal, called active from +8 up or from −8 down.
Test [19] is described as follows: viability profiling in RPMI8226 myeloma cells – cell-based, resazurin fluorescence, basal, 24 h, PK04 Diversity Set, profiling panel (AID 1180).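 Note: RPMI8826 multiple myeloma cell line at 5000 cells per well; test concentration not given here.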 The settings on record: higher = more signal.
In test [20] the target is E3 ubiquitin-protein ligase XIAP (Homo sapiens) (UniProt P98170). Kind of test: small molecules binding XIAP protein – biophysical, small-molecule microarray, fluorescence 635 nm, primary screen (AID 1181).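 Note: score merges 667 nm emission and signal to noise over triplicate slides.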 The settings on record: higher = more signal.
Sequence of E3 ubiquitin-protein ligase XIAP (Homo sapiens) (P98170 whole entry, looked up): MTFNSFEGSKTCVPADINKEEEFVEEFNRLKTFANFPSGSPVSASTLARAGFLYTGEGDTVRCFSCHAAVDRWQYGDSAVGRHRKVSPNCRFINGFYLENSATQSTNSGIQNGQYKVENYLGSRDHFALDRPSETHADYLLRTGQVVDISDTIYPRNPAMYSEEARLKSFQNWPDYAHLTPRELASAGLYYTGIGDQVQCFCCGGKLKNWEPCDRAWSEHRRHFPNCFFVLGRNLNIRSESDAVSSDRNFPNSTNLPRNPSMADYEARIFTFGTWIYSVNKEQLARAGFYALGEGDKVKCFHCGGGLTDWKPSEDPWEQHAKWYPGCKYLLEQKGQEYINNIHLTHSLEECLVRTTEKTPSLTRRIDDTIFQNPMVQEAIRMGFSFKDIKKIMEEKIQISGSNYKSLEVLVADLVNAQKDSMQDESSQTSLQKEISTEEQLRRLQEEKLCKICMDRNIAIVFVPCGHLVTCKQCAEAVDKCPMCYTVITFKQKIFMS

With `C[C@]1(C(=O)NC2CC2)c2ccccc2C(=O)N(Cc2ccccc2)[C@H]1c1ccc(CO)cc1`, the z-score in test [1] was 0.395; in [2] it was 1.51; in [3], -0.577; in test [4] it was 0.855; in test [5] it was -0.655; in test [6], 1.66. Also, the z-score in [7] is 0.195 (inactive); in [8] it was -0.0462; in test [9], 0.263; in [10], 0.54 (inactive); in test [11], -0.0738; in test [12] it was -0.886 (inactive). Further, the z-score is 1.62 (inactive) in test [13]; 0.553 (inactive) in test [15]; -1.02 (inactive) in [16]; 0.809 (inactive) in [17]; 0.653 (inactive) in [18]; 1.08 in test [19]. Moreover, the values for the composite z-score in [14] and in test [20] were -0.806 (inactive) and -0.234, respectively.
With `N#Cc1ccc(NN2C(C(O)c3ccc(F)cc3)C=CC3C(=O)N(c4ccccc4)C(=O)C32)cc1` (stereo not given), the z-score was -0.518 in test [1]; -0.877 in test [2]; 0.211 in test [3]; -0.453 in [4]; -1.33 in test [5]; -1.58 in test [6]. In addition, the z-score is -0.311 (inactive) in test [7]; 0.321 in test [8]; 0.153 in test [9]; 0.133 (inactive) in [10]; -0.587 in test [11]; -0.0167 (inactive) in [12]. The z-score was -0.388 (inactive) in test [13]; 0.695 (inactive) in test [15]; 0.222 (inactive) in [16]; -1.06 (inactive) in test [17]; -0.405 (inactive) in test [18]; -0.67 in [19]. For the same molecule, the composite z-score in [14] was 0.37 (inactive); in test [20], 0.0651.
Turning to `Cc1ccc(S[C@]2(C(=O)NCC(F)(F)F)CC(=O)N(C3CCCCC3)[C@@H]2c2ccc(CO)cc2I)cc1`, the z-score in [1] is 0.335; in test [2] it was 0.66; in [3], 0.133; in test [4], -2.65; in test [5], -1.91; in [6], -0.807. The z-score is -0.482 (inactive) in [7]; -0.445 in [8]; 0.176 in test [9]; 0.741 (inactive) in test [10]; 0.04 in [11]; 0.108 (inactive) in test [12]. The z-score is 0.384 (inactive) in test [13]; 0.201 (inactive) in test [15]; -0.531 (inactive) in test [16]; -0.0243 (inactive) in test [17]; -0.223 (inactive) in [18]; -0.128 in test [19]. For the same molecule, the composite z-score in [14] is 0.0443 (inactive); in [20], -0.12.
Consider `CN(C)CCCCNC(=O)[C@@H]1C[C@@H]2C(=O)N[C@@H](Cc3ccccc3)C(=O)N2[C@@H]1c1cccc(OCCO)c1`, for which the z-score in test [1] is 1.74; in test [2], 0.296; in test [3], 1.13; in [4] it was -0.729; in test [5], 0.573; in test [6], 1.88. The z-score in test [7] was 0.76 (inactive); in test [8], -0.0777; in test [9], 0.108; in test [10], -0.0805 (inactive); in test [11], 0.225; in [12] it was -0.957 (inactive). Besides, the z-score was 0.977 (inactive) in test [13]; 0.215 (inactive) in test [15]; -3.29 (inactive) in test [16]; 2.51 (inactive) in [17]; 2.13 (inactive) in test [18]; 0.588 in test [19]. The composite z-score was -2.56 (inactive) in test [14] and 0.109 in test [20].
Turning to `NC(=O)N1C(=O)C2C(C1=O)C1C=C(CCCO)C2C(c2cccs2)N1Cc1cccc(OC(F)(F)F)c1` (stereo not given), the z-score in test [1] was 0.604; in [2], 0.151; in [3] it was -0.4; in [4] it was -2.98; in test [5], -1.11; in test [6] it was -0.339. The z-score in test [7] was -0.678 (inactive); in [8], 0.146; in test [9], 1.37; in test [10], 0.48 (inactive); in test [11] it was 0.0214; in [12] it was -3.57 (inactive). Further, the z-score is -0.637 (inactive) in [13]; -0.223 (inactive) in test [15]; 0.199 (inactive) in test [16]; -0.205 (inactive) in test [17]; -0.692 (inactive) in test [18]; -0.18 in [19]. Moreover, the composite z-score is -0.376 (inactive) in [14] and 0.195 in test [20].
As for `COC(=O)[C@@]1(Cc2ccc(OC)cc2)[C@H]2c3cc(C(=O)N4CCCC4)n(Cc4cccc5ccccc45)c3C[C@H]2CN1C(=O)c1ccccc1`, the z-score in test [1] is -0.249; in test [2], -0.305; in test [3], 1.39; in [4] it was -0.47; in [5], -0.718; in test [6] it was 2.15. The z-score in test [7] is -0.198 (inactive); in [8], -0.427; in [9] it was -1.26; in test [10], -0.506 (inactive); in test [11], -0.18; in test [12], 1.07 (inactive). Further, the z-score in test [13] was -0.619 (inactive); in test [15], -0.362 (inactive); in [16] it was 1.08 (inactive); in test [17] it was 0.24 (inactive); in test [18], 0.277 (inactive); in test [19], 0.0686. The composite z-score was 0.237 (inactive) in test [14] and 0.5 in [20].
As for `C[C@H]1NC(=O)[C@@]23C(=O)N[C@@H](Cc4ccccc4)C2[C@H](C)[C@@]2(C)O[C@H]2C3/C=C/C/C=C\CNC(=O)[C@H](Cc2ccccc2)NC1=O` (stereo not given in full), the z-score was -0.518 in test [1]; 0.76 in test [2]; -0.607 in test [3]; 0.401 in [4]; -0.45 in [5]; 0.88 in [6]. Also, the z-score in [7] was -0.588 (inactive); in [8] it was 0.331; in [9], 1.02; in test [10], 0.0548 (inactive); in test [11] it was -0.466; in test [12], 0.303 (inactive). In addition, the z-score is -0.0253 (inactive) in [13]; 1.24 (inactive) in test [15]; 1.31 (inactive) in test [16]; 0.513 (inactive) in test [17]; 0.32 (inactive) in [18]; 0.0583 in [19]. Further, the composite z-score in test [14] is 0.226 (inactive); in test [20] it was 0.104.
With `COc1ccc(-c2cc3c(c(CCc4ccccc4)n2)[Si](C(C)C)(C(C)C)OC3)cn1`, the z-score in [1] was 0.342; in test [2], -0.171; in [3] it was -0.999; in [4], -1.68; in [5], -2.05; in [6] it was -0.911. The z-score was -0.315 (inactive) in test [7]; -0.738 in test [8]; -0.24 in [9]; 2.35 (inactive) in test [10]; 1.09 in [11]; 0.0476 (inactive) in [12]. Also, the z-score was 0.42 (inactive) in test [13]; -1.29 (inactive) in test [15]; 0.817 (inactive) in test [16]; 0.152 (inactive) in test [17]; 0.469 (inactive) in test [18]; 1.18 in test [19]. In addition, the figures for the composite z-score in test [14] and in test [20] were -0.319 (inactive) and 0.136, respectively.
On to `CC(C)C(CO)N1C(=O)[C@@H]2C3C(=O)OCCC/C=C\[C@H]3OC23C=CCN(C(C)(C)C)C(=O)[C@@H]13` (stereo not given in full), for which the z-score in test [1] is -0.444; in [2], -0.496; in test [3] it was -0.972; in test [4], 0.724; in test [5] it was 0.851; in [6] it was -0.3. The z-score is 0.306 (inactive) in test [7]; 0.0508 in test [8]; -0.351 in test [9]; -0.265 (inactive) in test [10]; -0.263 in test [11]; 0.463 (inactive) in test [12]. Besides, the z-score was -0.428 (inactive) in [13]; -0.0711 (inactive) in [15]; -0.348 (inactive) in [16]; 0.235 (inactive) in test [17]; 0.129 (inactive) in [18]; -0.489 in [19]. The results for the composite z-score in test [14] and in test [20] were -1.85 (inactive) and -0.204, respectively.
